The text below walks through data of publication PMC7862700, “An all-to-all approach to the identification of sequence-specific readers for epigenetic DNA modifications on cytosine”.

Assay in all cases: DAPPL (digital affinity profiling via proximity ligation, sequencing); 10 mM Tris-HCl pH 7.5, 50 mM NaCl, 1 mM DTT, 4% glycerol, room temperature, 30 min; GST-TFs on glutathione beads, 16-mer random dsDNA library, 0.1% formaldehyde crosslink after washing; high values mean tight binding
Common to all, as to conditions: protein: recombinant; tags: N-terminal GST; dsDNA, one strand shown

One assay has as its target T1, ELK1 (Homo sapiens, UniProt P19419 1-428).
T1 sequence: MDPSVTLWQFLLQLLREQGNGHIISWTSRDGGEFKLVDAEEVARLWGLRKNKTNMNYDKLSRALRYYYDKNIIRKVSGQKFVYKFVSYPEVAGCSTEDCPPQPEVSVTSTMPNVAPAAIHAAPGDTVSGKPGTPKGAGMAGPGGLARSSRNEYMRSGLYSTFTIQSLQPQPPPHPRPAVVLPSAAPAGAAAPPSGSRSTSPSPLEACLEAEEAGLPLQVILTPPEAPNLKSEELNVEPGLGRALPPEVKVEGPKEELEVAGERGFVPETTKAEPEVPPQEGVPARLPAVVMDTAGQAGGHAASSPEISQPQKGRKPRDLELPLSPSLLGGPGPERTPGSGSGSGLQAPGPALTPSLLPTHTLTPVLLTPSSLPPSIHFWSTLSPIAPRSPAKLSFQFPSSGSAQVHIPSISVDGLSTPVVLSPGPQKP
In a few lines:
(§1)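 The binding signal reported is, for every hexamer, its read frequency for a factor over its read frequency for the tag-only sample. Reads came from pools of yeast-expressed, GST-fused human transcription factors on glutathione beads, barcoded with DNA and mixed with that sample, which were incubated with 200 nmole of a random double-stranded 16-mer DNA library in Tris/NaCl/DTT/glycerol buffer at room temperature for 30 min. After washing, the pools were crosslinked with 0.1% formaldehyde, proximity-ligated with BsaI/T4 ligase for 1 h at 37 °C, PCR-amplified and sequenced on an Illumina NextSeq500.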

The target of a further assay is T2, GABPA (Homo sapiens, UniProt Q06546 1-454).
T2 sequence: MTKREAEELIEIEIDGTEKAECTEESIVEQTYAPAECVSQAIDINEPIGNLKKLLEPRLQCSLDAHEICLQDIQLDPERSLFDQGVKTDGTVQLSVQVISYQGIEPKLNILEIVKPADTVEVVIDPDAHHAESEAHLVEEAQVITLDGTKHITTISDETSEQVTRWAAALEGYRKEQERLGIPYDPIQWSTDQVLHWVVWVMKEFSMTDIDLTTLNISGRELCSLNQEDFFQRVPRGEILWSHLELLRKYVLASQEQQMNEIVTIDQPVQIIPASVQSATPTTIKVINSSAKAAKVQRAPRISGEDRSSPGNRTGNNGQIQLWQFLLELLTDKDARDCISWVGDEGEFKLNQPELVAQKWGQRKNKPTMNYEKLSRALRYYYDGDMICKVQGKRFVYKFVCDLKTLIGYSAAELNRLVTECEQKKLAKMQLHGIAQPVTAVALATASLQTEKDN
In a few lines:
as §1

In the next assay the target is T3, ERG (Homo sapiens, UniProt P11308 1-479).
T3 sequence: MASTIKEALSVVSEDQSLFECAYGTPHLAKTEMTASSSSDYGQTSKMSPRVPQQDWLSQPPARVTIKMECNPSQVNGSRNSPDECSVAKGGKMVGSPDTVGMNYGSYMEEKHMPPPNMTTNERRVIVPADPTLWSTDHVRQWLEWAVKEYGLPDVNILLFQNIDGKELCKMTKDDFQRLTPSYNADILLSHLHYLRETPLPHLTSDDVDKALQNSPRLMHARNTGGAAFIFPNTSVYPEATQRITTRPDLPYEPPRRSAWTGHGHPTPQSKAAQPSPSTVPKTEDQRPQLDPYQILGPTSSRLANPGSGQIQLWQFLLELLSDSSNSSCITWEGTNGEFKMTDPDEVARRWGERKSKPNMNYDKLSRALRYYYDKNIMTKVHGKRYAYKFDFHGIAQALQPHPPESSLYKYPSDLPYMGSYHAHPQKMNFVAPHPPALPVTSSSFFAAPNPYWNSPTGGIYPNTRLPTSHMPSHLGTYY
The procedure, abridged: as §1

The target in a further assay is ELF1 (Homo sapiens, UniProt P32519 1-619). The procedure, abridged:
as §1

Another assay deals with T4, EHF (Homo sapiens, UniProt Q9NZC4 1-300).
T4 sequence: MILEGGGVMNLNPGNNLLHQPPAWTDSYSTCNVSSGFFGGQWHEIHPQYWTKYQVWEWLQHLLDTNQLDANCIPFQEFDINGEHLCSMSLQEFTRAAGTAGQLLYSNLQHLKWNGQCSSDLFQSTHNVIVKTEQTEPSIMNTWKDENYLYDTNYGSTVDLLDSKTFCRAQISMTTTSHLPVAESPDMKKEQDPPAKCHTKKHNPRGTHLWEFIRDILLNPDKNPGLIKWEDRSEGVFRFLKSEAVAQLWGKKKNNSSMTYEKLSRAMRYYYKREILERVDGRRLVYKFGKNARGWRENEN
In a few lines:
as §1

For the next assay, the target named is SPIB (Homo sapiens, UniProt Q01892 1-262). The procedure, abridged:
as §1

Another assay addresses T5, FEV (Homo sapiens, UniProt Q99581 1-238).
T5 sequence: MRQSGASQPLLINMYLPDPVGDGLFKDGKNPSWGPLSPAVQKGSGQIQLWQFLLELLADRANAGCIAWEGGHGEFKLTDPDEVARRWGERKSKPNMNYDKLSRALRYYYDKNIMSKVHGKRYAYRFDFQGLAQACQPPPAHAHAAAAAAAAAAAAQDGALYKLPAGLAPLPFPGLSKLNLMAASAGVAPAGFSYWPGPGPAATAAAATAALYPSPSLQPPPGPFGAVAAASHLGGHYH
The procedure, abridged: as §1

For a further assay, the target named is ETV5 (Homo sapiens, UniProt P41161 1-510). In a few lines:
as §1

In a further assay the target is ELF4 (Homo sapiens, UniProt Q99607 1-663). The procedure, abridged: as §1
Sequence of ELF4 (Q99607 whole entry): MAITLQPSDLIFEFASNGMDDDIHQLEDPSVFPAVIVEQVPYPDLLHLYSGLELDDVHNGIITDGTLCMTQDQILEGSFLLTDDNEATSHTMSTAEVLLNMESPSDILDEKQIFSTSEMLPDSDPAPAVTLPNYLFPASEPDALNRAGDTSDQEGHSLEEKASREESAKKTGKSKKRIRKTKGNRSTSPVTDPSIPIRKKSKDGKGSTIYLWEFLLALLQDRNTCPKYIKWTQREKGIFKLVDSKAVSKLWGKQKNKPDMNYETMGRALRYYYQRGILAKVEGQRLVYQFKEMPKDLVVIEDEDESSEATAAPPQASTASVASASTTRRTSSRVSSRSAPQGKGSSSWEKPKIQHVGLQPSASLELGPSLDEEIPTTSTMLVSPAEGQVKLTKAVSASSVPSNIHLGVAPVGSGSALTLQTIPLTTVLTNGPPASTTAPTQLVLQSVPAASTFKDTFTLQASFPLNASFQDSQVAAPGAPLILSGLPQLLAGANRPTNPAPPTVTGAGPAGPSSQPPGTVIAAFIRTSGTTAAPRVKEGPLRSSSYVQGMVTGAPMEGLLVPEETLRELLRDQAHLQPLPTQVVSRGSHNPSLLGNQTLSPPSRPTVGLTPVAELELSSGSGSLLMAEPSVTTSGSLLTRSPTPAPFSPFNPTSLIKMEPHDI
The next assay addresses T6, ELK4 (Homo sapiens, UniProt P28324-2 1-405).
T6 sequence: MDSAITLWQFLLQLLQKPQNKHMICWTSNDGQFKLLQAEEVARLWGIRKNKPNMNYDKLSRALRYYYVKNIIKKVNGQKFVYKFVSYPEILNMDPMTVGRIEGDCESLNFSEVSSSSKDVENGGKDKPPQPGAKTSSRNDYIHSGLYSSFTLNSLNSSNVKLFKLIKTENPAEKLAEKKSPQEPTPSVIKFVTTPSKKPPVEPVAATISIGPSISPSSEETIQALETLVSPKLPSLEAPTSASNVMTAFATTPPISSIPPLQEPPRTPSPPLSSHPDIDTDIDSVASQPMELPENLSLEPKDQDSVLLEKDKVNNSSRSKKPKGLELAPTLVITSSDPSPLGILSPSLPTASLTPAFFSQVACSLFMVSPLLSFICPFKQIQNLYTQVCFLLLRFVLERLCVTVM
In a few lines:
as §1

Sequence of ETV5 (P41161 whole entry): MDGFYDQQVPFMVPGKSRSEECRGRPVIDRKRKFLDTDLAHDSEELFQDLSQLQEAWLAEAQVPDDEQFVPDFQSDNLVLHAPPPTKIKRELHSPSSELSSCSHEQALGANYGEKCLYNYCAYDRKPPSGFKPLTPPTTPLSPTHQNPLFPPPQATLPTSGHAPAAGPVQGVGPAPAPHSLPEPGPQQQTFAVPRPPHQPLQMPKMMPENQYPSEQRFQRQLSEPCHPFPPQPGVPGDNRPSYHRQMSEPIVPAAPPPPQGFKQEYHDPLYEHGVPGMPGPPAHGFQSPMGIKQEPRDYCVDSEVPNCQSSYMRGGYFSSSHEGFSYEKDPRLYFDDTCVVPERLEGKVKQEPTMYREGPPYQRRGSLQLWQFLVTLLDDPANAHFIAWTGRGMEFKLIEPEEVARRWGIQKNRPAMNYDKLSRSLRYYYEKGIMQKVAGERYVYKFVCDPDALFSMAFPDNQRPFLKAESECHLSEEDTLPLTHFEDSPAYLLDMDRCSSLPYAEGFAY
Sequence of ELF1 (P32519 whole entry): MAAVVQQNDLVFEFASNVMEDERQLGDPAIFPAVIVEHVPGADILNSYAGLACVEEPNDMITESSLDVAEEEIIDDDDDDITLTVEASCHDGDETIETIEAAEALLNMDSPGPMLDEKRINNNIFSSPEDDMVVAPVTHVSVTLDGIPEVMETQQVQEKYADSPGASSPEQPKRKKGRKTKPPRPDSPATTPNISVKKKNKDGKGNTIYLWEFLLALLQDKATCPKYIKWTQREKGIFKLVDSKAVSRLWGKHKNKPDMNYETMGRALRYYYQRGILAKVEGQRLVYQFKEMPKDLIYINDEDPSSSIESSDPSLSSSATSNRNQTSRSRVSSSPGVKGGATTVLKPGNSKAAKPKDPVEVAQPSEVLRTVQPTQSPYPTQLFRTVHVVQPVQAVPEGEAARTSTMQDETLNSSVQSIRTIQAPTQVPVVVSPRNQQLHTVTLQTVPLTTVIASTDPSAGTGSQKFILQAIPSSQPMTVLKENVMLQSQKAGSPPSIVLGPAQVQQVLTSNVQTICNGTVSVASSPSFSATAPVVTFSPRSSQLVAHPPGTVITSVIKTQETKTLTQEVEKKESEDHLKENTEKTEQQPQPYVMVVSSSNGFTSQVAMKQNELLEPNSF
Sequence of SPIB (Q01892 whole entry): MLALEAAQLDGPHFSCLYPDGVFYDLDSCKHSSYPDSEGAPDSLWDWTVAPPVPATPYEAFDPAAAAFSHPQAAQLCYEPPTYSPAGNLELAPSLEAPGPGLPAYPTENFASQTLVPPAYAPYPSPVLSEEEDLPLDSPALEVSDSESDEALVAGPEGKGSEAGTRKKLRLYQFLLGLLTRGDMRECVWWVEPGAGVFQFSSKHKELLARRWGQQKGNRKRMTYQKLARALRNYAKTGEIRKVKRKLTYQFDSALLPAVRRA

Consider CGTAAA, for which the binding signal in the assay with ELK1 is 1.12 fold enrichment (6-mer frequency, TF over GST control); in the assay with GABPA, 1.23 fold enrichment (6-mer frequency, TF over GST control); with ERG it was 1.13 fold enrichment (6-mer frequency, TF over GST control); with ELF1, 1.07 fold enrichment (6-mer frequency, TF over GST control); with EHF it was 1.13 fold enrichment (6-mer frequency, TF over GST control); with SPIB, 1.08 fold enrichment (6-mer frequency, TF over GST control). Moreover, the binding signal with FEV is 1.04 fold enrichment (6-mer frequency, TF over GST control); with ETV5, 1.14 fold enrichment (6-mer frequency, TF over GST control); in the assay with ELF4 it was 1.11 fold enrichment (6-mer frequency, TF over GST control); with ELK4, 1.05 fold enrichment (6-mer frequency, TF over GST control).
